# According to PubChem BioAssay AID2088 (The Scripps Research Institute Molecular Screening Center, 2009):
# Assay: HeLa cell cycle G2/M accumulation – FACS, mechanism study for Wee1 degradation inhibitor project, late-stage follow-up (AID 2088)
# Conditions: HeLa Wee1-luciferase degradation, luminescence, G2/M arrest assay, compound-treated cells, stronger effect = higher value, concentration not given here
structure (smiles),measurement,value
Cc1ccnc(NC(=O)CCCOc2cc(=O)n(C)c3ccccc23)c1,G2/M cells,30.5%
